The panel holds about 83,000 compounds, 20% with a hit somewhere; the sample as a whole holds those more often.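 Interpretation: 100, growth as untreated; towards 0, rising growth inhibition; 0, no net growth; 0 to -100, cell death. Compounds scoring below 10 were considered active.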 A number with no mark means an inactive call. Active and inactive are the calls of the source.
tested on: HOP-92 NSCLC; assay: NCI-60 one-dose screen, 48 h (100 = growth as untreated, 0 = no growth, -100 = all killed); settings: 10 µM

SMILES	growth
Cc1ccc(C(=O)NNC(=O)CSc2nc3ccccc3c(=O)[nH]2)cc1	90.6%
CCCn1c(O)c(N=Nc2nc(-c3cc4ccccc4oc3=O)cs2)c2cc(Br)ccc21	86.3%
CN1CCN(c2ccc(Nc3nc(NCCNC(=O)c4ccc(C(F)(F)F)cc4)c4sccc4n3)cc2)CC1	-15.3% (active)
CN1CCN(c2ccc(C(=O)/C=C/c3cc(C(F)(F)F)ccc3Cl)cc2)CC1	-58.9% (active)
CCOc1ccc(/C=N/NC(=O)Cn2nc(Cc3ccccc3)c3onc(C)c3c2=O)cc1	-45.9% (active)
O=C(NO)c1ccc(-c2nc3ccc4[nH]ncc4c3c3c2CCCC3)cc1	-16.6% (active)
COc1ccc(-c2ccc(/C=N/NC(=O)c3[nH]c4ccc(Br)cc4c3-c3ccccc3)o2)cc1	85.9%
CCOC(=O)C1=C(N)N(c2ccc(C)cc2)C2=C(C(=O)CC(C)(C)C2)C1c1ccccc1OC (centres undefined)	117%
N#C/C(=C\c1ccc(N(c2ccccc2)c2ccccc2)cc1)C(N)=O	75.5%
NC1=NC(c2ccccc2Cl)N=C(Nc2nn[nH]n2)N1 (centres undefined)	95.3%
O=C(N/N=C/c1ccc(-c2cccc([N+](=O)[O-])c2)o1)c1[nH]c2ccc(Br)cc2c1-c1ccccc1	55.7%

tested on: NCI-H522 lung; assay: as above; settings: 10 µM

SMILES	growth
CNC(=O)c1cccc(N2CCc3c2ccc(NC(=O)Nc2ccc(N4CCN(C)CC4)c(C(F)(F)F)c2)c3F)c1	-91.7% (active)
CC(=O)Nc1ccc(-n2cnc3cc(-c4ccc(O)cc4)ccc32)cc1C	-29.1% (active)
CN(C)c1nc(NCCNS(=O)(=O)c2ccc(C(=O)/C=C/c3ccccc3)cc2)nc(Nc2ccc(F)cc2)n1	61.6%
O=C1CCC(N2Cc3c(C#CCCCNC(=O)c4ccc(NC(=O)[C@@H]5NC6(CCCCC6)[C@@]6(C(=O)Nc7cc(Cl)ccc76)[C@H]5c5cccc(Cl)c5F)cc4)cccc3C2=O)C(=O)N1 (some centres undefined)	70.3%
COc1cc(C2CC(c3ccccc3)=Nc3c(N)nc(N)nc3N2)ccc1Oc1nc(Nc2ccc(F)cc2)nc(N(C)C)n1 (centres undefined)	65.6%
CCOC(=O)C1=C(N)N(c2ccc(Cl)cc2)C2=C(C(=O)CC(C)(C)C2)C1c1ccc(N2CCOCC2)cc1 (centres undefined)	89.3%
O=C(c1ccc(Cl)cc1)C1[C@H](c2ccccc2Br)[C@@H](c2ccccc2)NC12C(=O)Nc1ccc(Cl)cc12 (some centres undefined)	3.07% (active)
Nc1nc(Nc2ccc(Cl)cc2)nn1Cc1cccc(Br)c1	27.6%
O=S(=O)(Nc1ncccn1)c1ccc(-n2c(-c3ccccc3)nc(-c3ccccc3)c2-c2ccccc2)cc1	94.4%
CN1CCc2c(sc3ncnc(N/N=C/c4cn(-c5ccccc5)nc4-c4ccc(Cl)cc4)c23)C1	3.5% (active)
Nc1nnc(-c2c[nH]c3ncccc23)c(-c2c[nH]c3ccc(Br)cc23)n1	47.9%
Cc1cc(=O)oc2cc(OCCCCOc3ccc(/C=C/C(=O)Nc4ccccc4[N+](=O)[O-])cc3)ccc12	105%
COc1ccc(-c2nc(S(=O)(=O)c3ccc(C)cc3)c(S(C)(=O)=O)o2)cc1	-96.6% (active)
CN1CCN(Cc2ccc(C(=O)Nc3cccc(Nc4ccc5c(O)cccc5n4)c3)cc2C(F)(F)F)CC1	-83.9% (active)
O=C1NC(=NC23CC4CC(CC(C4)C2)C3)N/C1=C\c1ccc2ncccc2n1	-20.6% (active)
COc1csc(/C=N/NC(=O)c2[nH]c3ccc(Br)cc3c2-c2ccccc2)c1	-48.5% (active)
O=C(Cn1nc(-c2ccccc2)ccc1=O)NNC(=S)NC1CCCCC1	104%
NS(=O)(=O)c1ccc(NC(=O)CSc2ccc(-c3ccccc3)nn2)c(Br)c1	42.4%
O=c1c2ccccc2nc(COc2ccccc2)n1/N=C/c1ccc(F)cc1	81.8%

SMILES	growth
O=C(Nc1ccc(Cl)c([N+](=O)[O-])c1)Nc1ccc(Cl)c([N+](=O)[O-])c1	28.1%
O=C(Nc1ccc(OCc2ccccc2)cc1)Nc1ccc(Cl)c(C(F)(F)F)c1	-20.3% (active)
COc1ccc2nc(Cl)c(-c3cc(-c4ccccc4)nc(N)n3)cc2c1	46.8%
CN1CCN(c2ccc(Nc3nc(NCCCNC(=O)c4ccccc4)c4sccc4n3)cc2)CC1	91.5%
O=C1Nc2ccc(F)cc2/C1=C/c1cccc(OCc2ccccc2)c1	5.02% (active)
Cc1noc2c(Cc3ccc([N+](=O)[O-])cc3)nn(CC(=O)N/N=C/c3ccc(Cl)cc3)c(=O)c12	69.5%
O=c1[nH]c2ccc(Cl)cc2cc1CSc1ccc(Nc2nccc(-c3ccc(Cl)cc3)n2)cc1	33.3%
O=S(=O)(Nc1ncccn1)c1ccc(-n2c(-c3ccc(Br)cc3)nc(-c3ccccc3)c2-c2ccccc2)cc1	74.5%
Cc1ccc(C(=O)NNC(=O)CSc2nc3ccccc3c(=O)[nH]2)cc1	106%
CCCn1c(O)c(N=Nc2nc(-c3cc4ccccc4oc3=O)cs2)c2cc(Br)ccc21	93.4%
CN1CCN(c2ccc(Nc3nc(NCCNC(=O)c4ccc(C(F)(F)F)cc4)c4sccc4n3)cc2)CC1	24.6%
CN1CCN(c2ccc(C(=O)/C=C/c3cc(C(F)(F)F)ccc3Cl)cc2)CC1	-60.4% (active)
CCOc1ccc(/C=N/NC(=O)Cn2nc(Cc3ccccc3)c3onc(C)c3c2=O)cc1	11.4%
O=C(NO)c1ccc(-c2nc3ccc4[nH]ncc4c3c3c2CCCC3)cc1	-43% (active)
COc1ccc(-c2ccc(/C=N/NC(=O)c3[nH]c4ccc(Br)cc4c3-c3ccccc3)o2)cc1	-44.1% (active)
CCOC(=O)C1=C(N)N(c2ccc(C)cc2)C2=C(C(=O)CC(C)(C)C2)C1c1ccccc1OC (centres undefined)	97.6%
N#C/C(=C\c1ccc(N(c2ccccc2)c2ccccc2)cc1)C(N)=O	74.5%
NC1=NC(c2ccccc2Cl)N=C(Nc2nn[nH]n2)N1 (centres undefined)	102%
O=C(N/N=C/c1ccc(-c2cccc([N+](=O)[O-])c2)o1)c1[nH]c2ccc(Br)cc2c1-c1ccccc1	-48.4% (active)
